Measured values as given in PubChem BioAssay.
Active and inactive are the calls of the source.

Tests used:
[1] = test system: PRMT1 (protein arginine N-methyltransferase 1); assay: small molecules binding arginine methyltransferase PRMT1 – biochemical, small-molecule microarray, 635 nm fluorescence, primary screen (AID 1088); details: higher = more signal;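 further: binding of Prmt1 protein to compounds spotted on small-molecule microarray slides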
[2] = growth effects on S. cerevisiae YJM789 – YJM789 clinical isolate, OD600, 24 h, basal, primary screen (AID 1089); details: higher = more signal, called active from +8 up or from −8 down;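 further: growth of clinical yeast isolate S. cerevisiae YJM 789 seeded 1000 cells per well; test concentration not given here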
[3] = S. pombe growth modifiers, basal conditions – strain 972, OD600, 24 h, no modulator, primary screen (AID 1090);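 further: basal condition with compound alone and no growth modifier present; test concentration not given here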; details: S. pombe 972 growth, higher = more signal, called active from +8 up or from −8 down
[4] = budding yeast growth modifiers under rapamycin – strain BY4716, OD600, 96 h, primary screen (AID 1091); further: test concentration not given here; details: S. cerevisiae BY4716 + rapamycin, higher = more signal, called active from +8 up or from −8 down
[5] = target: Torsin-1A-interacting protein 2 (Homo sapiens) (UniProt Q8NFQ8); assay: small molecules binding lysate-expressed LULL1 – cell lysate, human LULL1 lysate, 635/667 nm fluorescence, primary screen (AID 1092); details: small-molecule microarray, hLULL1 lysate binding, 635 nm fluorescence; higher = more signal;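 further: probe is lysate of COS7 cells overexpressing human LULL1; score merges per-feature 667 nm fluorescence with signal-to-noise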
[6] = optical density change of DRC41 E. coli – strain DRC41, OD650, 24 h, E. coli filamentation project, primary screen (AID 1093);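 further: MC1000 strain lacking acrAB efflux and sulA so SOS filamentation is blocked; test concentration not given here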; details: E. coli DRC41 growth, higher = more signal, called active from +8 up or from −8 down
[7] = probe aLefty2 binding to arrayed compounds – biochemical, biotinylated probe, 635/667 nm fluorescence, primary screen (AID 1094); details: small-molecule microarray, higher = more signal;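 further: score merges spot fluorescence near 667 nm with spot signal-to-noise ratio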
[8] = test system: Noggin (protein binding on small-molecule microarray); assay: small molecules binding Noggin protein – biochemical, 635/667 nm fluorescence, primary screen (AID 1095); details: 635 nm fluorescence, higher = more signal;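 further: score merges 667 nm feature fluorescence with signal to noise over triplicate slides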
[9] = target: Neurogenic locus notch homolog protein 3 (Homo sapiens) (UniProt Q9UM47); assay: small molecules binding NOTCH3 protein – biochemical, 635/667 nm fluorescence, primary screen (AID 1096); details: small-molecule microarray, 635 nm fluorescence, higher = more signal
[10] = probe aEGFR binding to arrayed compounds – biochemical, biotinylated probe, 635/667 nm fluorescence, primary screen (AID 1097); details: small-molecule microarray, higher = more signal;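 further: probe is a biotinylated anti-EGFR antibody binding compounds printed on slides; score combines fluorescence near 667 nm and signal to noise of each spot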

Neurogenic locus notch homolog protein 3 (Homo sapiens), sequence (Q9UM47 whole entry, looked up): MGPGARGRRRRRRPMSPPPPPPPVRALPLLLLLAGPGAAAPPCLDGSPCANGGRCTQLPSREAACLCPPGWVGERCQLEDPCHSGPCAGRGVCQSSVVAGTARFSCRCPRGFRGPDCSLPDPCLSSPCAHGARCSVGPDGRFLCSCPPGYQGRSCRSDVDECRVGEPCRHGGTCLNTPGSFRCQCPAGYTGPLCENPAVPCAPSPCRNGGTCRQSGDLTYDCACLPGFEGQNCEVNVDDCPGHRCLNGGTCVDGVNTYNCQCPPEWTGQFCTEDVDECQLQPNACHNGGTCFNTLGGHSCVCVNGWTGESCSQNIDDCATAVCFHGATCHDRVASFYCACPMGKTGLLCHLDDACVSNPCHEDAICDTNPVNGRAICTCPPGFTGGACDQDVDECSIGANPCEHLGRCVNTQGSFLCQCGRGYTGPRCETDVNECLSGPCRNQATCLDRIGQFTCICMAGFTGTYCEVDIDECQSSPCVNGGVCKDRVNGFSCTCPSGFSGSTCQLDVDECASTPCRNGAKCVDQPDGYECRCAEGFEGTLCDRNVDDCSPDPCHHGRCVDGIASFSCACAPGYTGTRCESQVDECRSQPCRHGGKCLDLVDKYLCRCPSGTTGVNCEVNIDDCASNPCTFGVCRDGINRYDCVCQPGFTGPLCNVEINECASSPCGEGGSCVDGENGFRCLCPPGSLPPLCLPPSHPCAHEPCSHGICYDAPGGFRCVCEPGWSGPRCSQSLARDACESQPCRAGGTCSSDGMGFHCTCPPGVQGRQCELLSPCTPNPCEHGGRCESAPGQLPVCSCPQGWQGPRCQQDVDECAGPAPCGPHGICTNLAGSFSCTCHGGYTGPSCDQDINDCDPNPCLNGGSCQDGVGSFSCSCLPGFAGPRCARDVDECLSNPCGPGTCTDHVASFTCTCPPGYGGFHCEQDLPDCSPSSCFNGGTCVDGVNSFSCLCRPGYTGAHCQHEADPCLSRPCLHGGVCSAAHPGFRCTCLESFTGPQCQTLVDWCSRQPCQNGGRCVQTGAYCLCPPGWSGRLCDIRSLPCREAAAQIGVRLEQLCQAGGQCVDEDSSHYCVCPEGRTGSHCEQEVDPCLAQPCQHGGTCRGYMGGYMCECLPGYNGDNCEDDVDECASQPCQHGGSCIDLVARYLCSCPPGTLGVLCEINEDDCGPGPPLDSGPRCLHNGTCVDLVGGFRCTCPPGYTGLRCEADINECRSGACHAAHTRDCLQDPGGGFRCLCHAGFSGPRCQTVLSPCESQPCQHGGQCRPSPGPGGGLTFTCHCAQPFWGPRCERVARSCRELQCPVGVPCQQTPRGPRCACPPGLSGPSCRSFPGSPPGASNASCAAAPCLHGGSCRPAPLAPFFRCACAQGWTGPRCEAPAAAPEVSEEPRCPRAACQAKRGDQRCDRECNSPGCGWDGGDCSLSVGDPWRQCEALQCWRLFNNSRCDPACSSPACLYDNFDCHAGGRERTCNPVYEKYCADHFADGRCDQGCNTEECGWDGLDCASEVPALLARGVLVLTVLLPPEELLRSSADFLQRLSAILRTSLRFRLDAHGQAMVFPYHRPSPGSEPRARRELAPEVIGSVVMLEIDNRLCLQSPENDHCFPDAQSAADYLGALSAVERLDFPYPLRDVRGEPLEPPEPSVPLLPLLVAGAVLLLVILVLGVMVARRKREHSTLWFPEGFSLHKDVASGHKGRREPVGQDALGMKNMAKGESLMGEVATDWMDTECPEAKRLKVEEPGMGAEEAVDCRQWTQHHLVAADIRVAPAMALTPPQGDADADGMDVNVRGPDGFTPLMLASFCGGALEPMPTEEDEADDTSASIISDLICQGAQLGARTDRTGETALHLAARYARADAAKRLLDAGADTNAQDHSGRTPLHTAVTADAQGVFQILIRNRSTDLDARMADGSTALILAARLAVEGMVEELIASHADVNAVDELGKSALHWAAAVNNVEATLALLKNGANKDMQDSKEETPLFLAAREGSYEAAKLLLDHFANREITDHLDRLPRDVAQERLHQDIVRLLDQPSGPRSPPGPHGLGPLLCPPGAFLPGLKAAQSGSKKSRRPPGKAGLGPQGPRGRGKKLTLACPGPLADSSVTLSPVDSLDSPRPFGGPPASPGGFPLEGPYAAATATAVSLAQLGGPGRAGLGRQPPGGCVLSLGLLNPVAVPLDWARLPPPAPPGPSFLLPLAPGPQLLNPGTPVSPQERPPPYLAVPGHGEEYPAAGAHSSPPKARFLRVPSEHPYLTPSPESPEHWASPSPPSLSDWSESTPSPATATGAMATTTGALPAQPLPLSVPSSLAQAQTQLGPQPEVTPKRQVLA
Torsin-1A-interacting protein 2 (Homo sapiens), sequence (Q8NFQ8 whole entry, looked up): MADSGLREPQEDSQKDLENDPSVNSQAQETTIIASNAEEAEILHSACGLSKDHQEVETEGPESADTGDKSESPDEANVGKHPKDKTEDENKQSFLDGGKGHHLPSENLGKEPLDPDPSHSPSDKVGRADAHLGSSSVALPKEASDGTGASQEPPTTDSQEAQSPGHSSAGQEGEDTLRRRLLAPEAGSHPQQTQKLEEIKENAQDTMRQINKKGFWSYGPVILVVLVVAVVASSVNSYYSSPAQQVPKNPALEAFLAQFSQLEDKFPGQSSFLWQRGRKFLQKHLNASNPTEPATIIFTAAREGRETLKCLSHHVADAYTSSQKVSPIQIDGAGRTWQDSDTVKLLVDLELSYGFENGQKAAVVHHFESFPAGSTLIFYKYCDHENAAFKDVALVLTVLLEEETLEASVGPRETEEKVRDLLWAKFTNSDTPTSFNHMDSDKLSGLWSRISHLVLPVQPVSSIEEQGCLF

Compound | composite z-score [1] | z-score [2] | z-score [3] | z-score [4] | composite z-score [5] | z-score [6] | composite z-score [7] | composite z-score [8] | composite z-score [9] | composite z-score [10]
CC(C)c1ccc(NN2C(C(O)c3ccc(F)cc3)C=CC3C(=O)N(c4ccccc4)C(=O)C32)cc1 (stereo not given) | 1.47 | 1.22 (inactive) | 0.842 (inactive) | 0.159 (inactive) | 3.57 | -1.01 (inactive) | -0.0865 | -0.101 | 1.03 | 0.0182
[N-]=[N+]=Nc1ccccc1C[C@]1(C(=O)N2CCOCC2)COC(c2ccc(OCCCO)cc2)=N1 | 1.56 | -2.05 (inactive) | -5.79 (inactive) | -2.08 (inactive) | 3.51 | 1.91 (inactive) | 0.0446 | 0.182 | 1.06 | 0.0308
COCCOC(=O)N1C(=O)[C@@]2(c3cc(C#CC4(O)CCCCCC4)ccc31)[C@H](C(=O)Nc1nc3ccccc3s1)[C@H]1C(=O)O[C@H](c3ccccc3)[C@H](c3ccccc3)N1[C@@H]2c1ccc(O)cc1 | 1.54 | 0.806 (inactive) | 0.572 (inactive) | 1.33 (inactive) | 2.21 | 0.0347 (inactive) | -0.0022 | 0.683 | 1.04 | 0.0692
CCC#CCN(Cc1ccccc1Br)[C@H](/C=C/C1CC1)[C@@H](O)Cc1ccccc1 | -0.134 | -2.3 (inactive) | -1.55 (inactive) | -1.72 (inactive) | -0.783 | 1.35 (inactive) | 0.208 | -0.679 | -0.838 | -0.18
CC(CO)N1C(=O)[C@@H]2[C@H]3C(=O)OCC=C[C@H]3OC23C=CCN(Cn2nnc4ccccc42)C(=O)[C@@H]13 (stereo not given in full) | -0.533 | -0.596 (inactive) | -0.225 (inactive) | -0.473 (inactive) | -0.444 | -0.333 (inactive) | -0.185 | -0.746 | -0.652 | -0.292
CC1CC/C=C\[C@H]2OC34C=CCN(Cc5ccccc5)C(=O)[C@H]3N(C(CO)C(C)C)C(=O)[C@@H]4C2C(=O)O1 (stereo not given in full) | -0.856 | 0.0869 (inactive) | -0.978 (inactive) | 0.101 (inactive) | 0.251 | 0.154 (inactive) | -0.0042 | -0.964 | -1.1 | 0.244
CCOC(=O)C[C@H]1[C@H](OC(=O)c2cc3ccccc3oc2=O)[C@@H](NC(=O)c2ccc3ccccc3n2)c2cc(OCCCO)ccc2N1C(=O)Cc1ccc(OC)cc1 | 1.45 | -0.136 (inactive) | -0.163 (inactive) | -0.617 (inactive) | 1.33 | 0.397 (inactive) | -0.0391 | 0.638 | 1.16 | 0.104
COC(=O)[C@@]1(Cc2ccc(F)cc2)[C@H]2c3cc(C(=O)N(C)C)n(Cc4ccc(OC(F)(F)F)cc4)c3C[C@H]2CN1C(=O)c1ccccc1 | -1.21 | 0.784 (inactive) | 1.13 (inactive) | 1 (inactive) | 0.841 | -0.623 (inactive) | -0.0623 | 0.149 | -0.0482 | 0.114
COc1ccc(C#Cc2ccc3c(c2)[C@]2(C(=O)N3)[C@H](C(=O)O)[C@H]3C(=O)O[C@H](c4ccccc4)[C@H](c4ccccc4)N3[C@@H]2c2ccc(O)cc2)cc1 | 0.789 | 1.26 (inactive) | -0.813 (inactive) | 0.0118 (inactive) | 1.98 | 0.781 (inactive) | -0.0042 | -0.654 | -0.468 | -0.0758
COCC(=C=CC[C@H](O)c1ccc(CO)o1)CCO | 1.09 | 0.6 (inactive) | 0.0793 (inactive) | 0.244 (inactive) | 0.751 | -0.349 (inactive) | -0.0501 | 1.04 | 1.12 | -0.0976
C=CCC(OC(C)=O)[C@@H]1[C@@H](N(Cc2ccc(-c3cccc(C(F)(F)F)c3)o2)C(=O)c2ccc(-c3ccccc3)cc2)c2cc(OCCCO)ccc2N1C(=O)Cc1ccc2ccccc2c1 (stereo not given in full) | -0.457 | 0.955 (inactive) | 0.863 (inactive) | 1.09 (inactive) | 0.512 | -0.898 (inactive) | -0.0928 | -0.214 | -0.3 | -0.235
COc1ccc(C(=O)Nc2ccc(CN3C(=O)[C@]4(O[C@H](CC(=O)N5Cc6ccccc6C[C@H]5CO)[C@@H]([Si](C)(C)c5ccc(OC)cc5)[C@@H]4C)c4ccccc43)cc2)cc1 | 1.56 | 0.186 (inactive) | 1.04 (inactive) | 3.94 (inactive) | 1.77 | 0.315 (inactive) | -0.145 | 1.34 | 1.13 | -0.096
Cc1ccc(S[C@]2(C(=O)NCC(F)(F)F)CC(=O)N(Cc3cc(C(F)(F)F)cc(C(F)(F)F)c3)[C@@H]2c2ccc(CO)cc2)cc1 | 1.31 | 0.0966 (inactive) | -0.322 (inactive) | -1.53 (inactive) | 1.79 | -0.002 (inactive) | -0.152 | -0.556 | -0.133 | -0.181
CC(C)NC(=O)[C@@]1(c2ccc([N+](=O)[O-])cc2)CC(=O)N(C2CCCCC2)[C@@H]1c1ccc(CO)cc1 | 1.54 | 0.359 (inactive) | 0.52 (inactive) | -0.55 (inactive) | 2.85 | 1.07 (inactive) | -0.271 | 1.77 | 1.07 | -0.296
O=C(NCCN1CCOCC1)[C@@H]1c2ccccc2C(=O)N(Cc2ccccc2Cl)[C@H]1c1ccc(CO)cc1 | -0.7 | 0.506 (inactive) | 0.545 (inactive) | -0.214 (inactive) | -0.201 | 0.561 (inactive) | -0.547 | -1.31 | -1.4 | -0.362
N[C@@H](Cc1ccccc1)C(=O)NCc1cn(Cc2ccccc2)nn1 | 0.05 | 0.246 (inactive) | -0.572 (inactive) | -1.05 (inactive) | -0.183 | 0.78 (inactive) | 0.0582 | 0.465 | -0.005 | 0.0282
O=C1OCCC/C=C\[C@H]2OC34C=CCN(c5ccc6ccccc6c5)C(=O)[C@H]3N(CCO)C(=O)[C@@H]4C12 (stereo not given in full) | -0.352 | 0.0709 (inactive) | -0.224 (inactive) | 0.341 (inactive) | 0.25 | 0.491 (inactive) | -0.14 | -1.79 | -0.858 | -0.335
COc1ccc([Si](C)(C)[C@H]2[C@H](CC(=O)N3CCC[C@H]3CO)O[C@@]3(C(=O)N(Cc4ccc(N5CCOC5=O)cc4)c4ccccc43)[C@@H]2C)cc1 | 1.56 | -0.546 (inactive) | 0.0871 (inactive) | -0.38 (inactive) | 2.31 | 1.08 (inactive) | -0.0063 | 1.32 | 1.11 | -0.0409
COc1ccc([Si](C)(C)[C@H]2[C@H](CC(=O)N(CCO)Cc3ccccc3)O[C@@]3(C(=O)N(C)c4c(Br)cc(C)cc43)[C@@H]2C)cc1 | 1.46 | -1.62 (inactive) | -1.59 (inactive) | 1.93 (inactive) | 1.25 | 0.114 (inactive) | 0.0256 | 1.79 | 0.758 | -0.126
CN(C)C(=O)[C@@]1(Cc2ccccc2CN=[N+]=[N-])N=C(c2ccc(OCCCO)cc2)O[C@H]1c1ccccc1N=[N+]=[N-] | 1.43 | -0.415 (inactive) | 0.417 (inactive) | 5.36 (inactive) | 3.37 | 0.151 (inactive) | 0.445 | 0.452 | 1.14 | 0.242
CCOC(=O)C[C@H]1[C@H](OC(=O)c2cc3ccccc3oc2=O)[C@@H](NC(=O)c2ccccc2)c2cc(OCCCO)ccc2N1C(=O)c1ccccc1 | 0.58 | 0.126 (inactive) | -1.64 (inactive) | -0.277 (inactive) | -0.098 | -0.12 (inactive) | -0.0422 | 0.992 | 0.819 | 0.223
COC(=O)[C@@]1(Cc2ccccc2)[C@H]2c3cc(C(=O)N(C)C)n(Cc4ccc(C)o4)c3C[C@H]2CN1C(=O)c1ccccc1 | 0.163 | 1.07 (inactive) | 0.65 (inactive) | 0.982 (inactive) | 2.93 | -1.64 (inactive) | 0.746 | -0.471 | 1.13 | 0.667
[N-]=[N+]=Nc1ccccc1[C@@H]1OC(c2ccc(OCCCO)cc2)=N[C@]1(Cc1ccccc1)C(=O)O | 1.56 | 0.85 (inactive) | 0.594 (inactive) | 1.82 (inactive) | 2.43 | 0.779 (inactive) | 0.106 | 0.522 | 1.05 | -0.268
CCCNC(=O)[C@@]1(Sc2ccc(C)cc2)CC(=O)N(C2Cc3ccccc3C2)[C@@H]1c1ccc(CO)cc1I | 0.918 | -0.452 (inactive) | -1.32 (inactive) | 1.21 (inactive) | 1.28 | 0.761 (inactive) | -0.0321 | -0.287 | -0.0184 | -0.126
CCOC(=O)C1=CC[C@@H](c2ccccc2)N(S(=O)(=O)c2ccc(C)cc2)[C@H]1c1ccccc1 | 0.0074 | 0.181 (inactive) | 1.88 (inactive) | 3.8 (inactive) | 1.74 | -0.794 (inactive) | 0.02 | 0.156 | 0.505 | 0.0515
[N-]=[N+]=Nc1ccccc1[C@H]1OC(c2ccc(OCCCO)cc2)=N[C@@]1(Cc1ccccc1)C(=O)NCCN1CCOCC1 | 1.57 | 0.0597 (inactive) | -1.75 (inactive) | 1.72 (inactive) | 3.23 | 1.06 (inactive) | 0.363 | 1.36 | 1.05 | 0.688
COc1cc2c(cc1O)C(C1CC1)N(Cc1cccc(OC(F)(F)F)c1)CC2 (stereo not given) | 0.694 | -2.19 (inactive) | -5.25 (inactive) | -2.53 (inactive) | 1.88 | 0.394 (inactive) | -0.0575 | -0.242 | -0.167 | 0.0009
CO[C@H]1O[C@H](CO)[C@@H](OC(=O)Nc2ccc3c(c2)OCO3)[C@H](OC(=O)Nc2ccc3c(c2)OCO3)[C@@H]1OC(=O)Nc1ccc2c(c1)OCO2 | 1.54 | 1.15 (inactive) | 1.37 (inactive) | 5.69 (inactive) | 3.44 | 0.508 (inactive) | 0.0909 | 0.643 | 1.03 | -0.039
